About 79,000 compounds went through this panel and 15% of them were active in at least one assay; those are over-represented in the sample as a whole. A number with no mark means an inactive call. Activity calls are given as the source filed them. Cut-off read from the data, not from the text of the source: active = growth inhibition above about 70%; inactive = the rest.
Columns and labels:
[1] = NCI Yeast Anticancer Drug Screen. Data for the rad50 strain (AID 155);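 note: 0% = growth of vehicle-only cultures of the same strain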; conditions: S. cerevisiae rad50 strain growth inhibition, stronger effect = higher value
Summary of the method: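 DNA repair mutant yeast, compound exposure, growth read-out; inhibition is taken relative to vehicle.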

[2] = NCI Yeast Anticancer Drug Screen. Data for the mec2-1 strain (AID 157); conditions: S. cerevisiae mec2-1 strain, stronger effect = higher value
Summary of the method: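 Vehicle-treated cultures served as reference for growth inhibition of compound-exposed mec2-1 yeast.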

[3] = NCI Yeast Anticancer Drug Screen. Data for the sgs1 mgt1 strain (AID 161);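 note: 0% = growth of cultures given vehicle only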; conditions: S. cerevisiae sgs1 mgt1 strain, stronger effect = higher value
Summary of the method: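 Inhibition of yeast growth, normalised to vehicle-treated controls, is reported for a strain bearing genetic alterations in DNA damage repair.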

[4] = NCI Yeast Anticancer Drug Screen. Data for the cln2 rad14 strain (AID 165);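 note: 0% = growth equal to vehicle treated cultures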; conditions: S. cerevisiae cln2 rad14 strain, stronger effect = higher value
Summary of the method: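 Each compound was tested on cln2 rad14 yeast. Inhibition of growth was calculated against vehicle-exposed controls.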

[5] = NCI Yeast Anticancer Drug Screen. Data for the bub3 strain (AID 167); conditions: S. cerevisiae bub3 mutant strain, stronger effect = higher value
Summary of the method: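 In this screen, a yeast mutant lacking normal mitotic checkpoint function is challenged with compound. Relative growth versus vehicle gives the inhibition value.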

[6] = NCI Yeast Anticancer Drug Screen. Data for the mlh1 rad18 strain (AID 175); conditions: S. cerevisiae mlh1 rad18 strain growth inhibition, stronger effect = higher value
Summary of the method: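 Vehicle-treated cultures served as the reference for growth inhibition in a yeast strain carrying DNA damage repair alterations exposed to each compound.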

[7] = at 5.0 µM (retest, dose inferred, filed as 0.5)
[8] = at 50.0 µM (retest, dose inferred, filed as 5.0)

Structure (SMILES) | growth inhibition [1, 7] | growth inhibition [1, 8] | growth inhibition ([1]; at 50.0 µM) | growth inhibition [2, 7] | growth inhibition [2, 8] | growth inhibition ([2]; at 50.0 µM) | growth inhibition [3, 7] | growth inhibition [3, 8] | growth inhibition ([3]; at 50.0 µM) | growth inhibition [4, 7] | growth inhibition [4, 8] | growth inhibition ([4]; at 50.0 µM) | growth inhibition [5, 7] | growth inhibition [5, 8] | growth inhibition ([5]; at 50.0 µM) | growth inhibition [6, 7] | growth inhibition [6, 8] | growth inhibition ([6]; at 50.0 µM)
C/C(=C/C(=O)N1c2ccccc2CC1c1c[nH]c2ccccc12)C(=O)O (stereo not given) | -1% | 39% | 62.1% | -8% | 5% | -2.65% | -3% | 33% | 46.9% | -79% | 8% | -0.65% | -4% | 20% | 17.1% | -2% | 15% | 40.9%
CC(COC(=O)C(c1ccccc1)C1C=CCCC1)CN1CCCC1 (stereo not given) | -1% | 60% | 70.4% (active) | 18% | 51% | 46.8% | 21% | 61% | 72.8% (active) | 4% | 34% | 86.5% (active) | 0% | 36% | 74.5% (active) | 35% | 74% (active) | 90.3% (active)
O=C1c2ccccc2C(=O)C2OC12 (stereo not given) | 48% | 98% (active) | 93.2% (active) | 48% | 98% (active) | 95.1% (active) | 50% | 99% (active) | 94.7% (active) | 72% (active) | 99% (active) | 93.3% (active) | 73% (active) | 100% (active) | 93.5% (active) | 51% | 99% (active) | 89.9% (active)
O=C1/C(=C/c2ccc(Cl)c(Cl)c2)CN(C(=O)CCN2CCOCC2)C/C1=C\c1ccc(Cl)c(Cl)c1 | 99% (active) | 86% (active) | 41% | 99% (active) | 94% (active) | 85.8% (active) | 99% (active) | 92% (active) | 85.2% (active) | 90% (active) | 89% (active) | 87.3% (active) | 99% (active) | 89% (active) | 89% (active) | 99% (active) | 88% (active) | 87.5% (active)
CCCC(=O)Oc1ccc(-c2ccccc2)cc1Br | 2% | 83% (active) | 96.5% (active) | 2% | 86% (active) | 91.5% (active) | 4% | 81% (active) | 94.5% (active) | 6% | 84% (active) | 86.7% (active) | 18% | 77% (active) | 91.1% (active) | -1% | 73% (active) | 95.9% (active)
c1ccc(-c2n[nH]c3c4ccccc4c4ccccc4c23)cc1 | 19% | 92% (active) | 93.8% (active) | 16% | 98% (active) | 95% (active) | 34% | 97% (active) | 94.2% (active) | 5% | 94% (active) | 93.4% (active) | 13% | 95% (active) | 95% (active) | 62% | 96% (active) | 95% (active)
c1cc[c]([Sn]([CH]2c3ccccc3-c3ccccc32)([CH]2c3ccccc3-c3ccccc32)[CH]2c3ccccc3-c3ccccc32)cc1 | 4% | 0% | 95.2% (active) | 5% | 2% | 98% (active) | -1% | -4% | 95.5% (active) | 3% | 6% | 95% (active) | 2% | -3% | 97.3% (active) | 4% | 11% | 96.3% (active)
CC(C)OP(=O)(CCCCCCCCC/C=C/c1ccc2c(c1)OCCOCCOCCOCCO2)OC(C)C | 20% | 98% (active) | 97.8% (active) | 4% | 99% (active) | 92.3% (active) | -4% | 98% (active) | 98.2% (active) | 7% | 98% (active) | 97.3% (active) | -11% | 99% (active) | 98.3% (active) | 24% | 99% (active) | 98.1% (active)
CCCCOc1ccc(CN2CCOC2=O)cc1 | 3% | 8% | 38.6% | 7% | 12% | 17.8% | 4% | 4% | 10.6% | 5% | 9% | 28.3% | 7% | 7% | 6.3% | 0% | 3% | 55.4%
Cc1cc(C(O)(C(F)(F)F)C(F)(F)F)cc(C(O)(C(F)(F)F)C(F)(F)F)c1 | -1% | 99% (active) | 97.2% (active) | 12% | 99% (active) | 98.3% (active) | -6% | 99% (active) | 52.8% | -4% | 99% (active) | 95.7% (active) | 6% | 98% (active) | 96% (active) | 1% | 99% (active) | 97.8% (active)

Reference: PubChem BioAssay (NCI)
